From the supplement of paper PMC10849652
About 8,800 targets were measured; listed, in parts, are those with a hit and a random draw of the rest. About 0.5% of all pairs of compound and target were hits. A number with no mark means an inactive call.

Assays:
Assay in all cases: log2 fold change, soluble protein after heating vs DMSO (PISA); higher = thermal stabilisation; K562 lysate, 10 uM; active = over 0.2 and 3.5 SD of the protein, either way, in both replicates (recomputed)
vemurafenib = compound: CCCS(=O)(=O)Nc1ccc(F)c(C(=O)c2c[nH]c3ncc(-c4ccc(Cl)cc4)cc23)c1F [vemurafenib]
Method in brief: (§1)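 Quantification was by TMTpro 16plex LC-MS/MS with equalised channel sums, applied to the supernatant after 21,000xg for 90 min. Samples were crude K562 extract at 1 mg/mL protein in PBS pH 7.4 with 1 mM MgCl2, treated with 10 μM compound for 30 min, heated for 3 min across 48°C-58°C, pooled and brought to 0.5% NP-40 at 4°C. Values are log-two fold changes in thermal stability relative to solvent controls, from duplicates.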

barasertib = compound: CCN(CCCOc1ccc2c(Nc3cc(CC(=O)Nc4cccc(F)c4)[nH]n3)ncnc2c1)CCOP(=O)(O)O [barasertib]
Method in brief: as §1

[1] = compound: CC[C@@H]1C(=O)N(C)c2cnc(Nc3ccc(C(=O)NC4CCN(C)CC4)cc3OC)nc2N1C1CCCC1
Method in brief: as §1

[2] = compound: CCn1c(C(=O)N(C2CC2)C2CC2)cc2c3c(ncn3C)c(Nc3cc(C)n(C)n3)nc21
Method in brief: as §1

[3] = compound: CCn1cc(-c2ccnc3[nH]c(-c4cccc(CN(C)C)c4)cc23)c(-c2ccc(NC(=O)N(C)C)cc2)n1
Method in brief: as §1

[4] = compound: CN1CCC(CNc2ccc3ncc(-c4cccc(OC(F)(F)F)c4)n3n2)CC1
Method in brief: as §1

saracatinib = compound: CN1CCN(CCOc2cc(OC3CCOCC3)c3c(Nc4c(Cl)ccc5c4OCO5)ncnc3c2)CC1 [saracatinib]
Method in brief: as §1

sotrastaurin = compound: CN1CCN(c2nc(C3=C(c4c[nH]c5ccccc45)C(=O)NC3=O)c3ccccc3n2)CC1 [sotrastaurin]
Method in brief: as §1

alvocidib = compound: CN1CC[C@H](c2c(O)cc(O)c3c(=O)cc(-c4ccccc4Cl)oc23)[C@H](O)C1 [alvocidib]
Method in brief: as §1

Tubastatin A = compound: CN1CCc2c(c3ccccc3n2Cc2ccc(C(=O)NO)cc2)C1 [Tubastatin A]
Method in brief: as §1

[5] = compound: CNC(=O)C1=CC=CC=C1NC2=NC(=NC=C2Cl)NC3=C(C=C(C=C3)N4CCOCC4)OC
Method in brief: as §1

defactinib = compound: CNC(=O)c1ccc(Nc2ncc(C(F)(F)F)c(NCc3nccnc3N(C)S(C)(=O)=O)n2)cc1 [defactinib]
Method in brief: as §1

[6] = compound: CNc1nc(-c2ccc3c(N)n[nH]c3c2)cc(N2C[C@@H](C(=O)NC3CCCCC3)CC[C@H]2C)n1
Method in brief: as §1

encorafenib = compound: COC(=O)N[C@@H](C)CNc1nccc(-c2cn(C(C)C)nc2-c2cc(Cl)cc(NS(C)(=O)=O)c2F)n1 [encorafenib]
Method in brief: as §1

[7] = compound: COC(=O)[C@H](CCSC)NC(=O)C1=C(C=C(C=C1)NC[C@H](CS)N)C2=CC=CC=C2
Method in brief: as §1

alisertib = compound: COc1cc(Nc2ncc3c(n2)-c2ccc(Cl)cc2C(c2c(F)cccc2OC)=NC3)ccc1C(=O)O [alisertib]
Method in brief: as §1

gefitinib = compound: COc1cc2ncnc(Nc3ccc(F)c(Cl)c3)c2cc1OCCCN1CCOCC1 [gefitinib]
Method in brief: as §1

[8] = compound: CCCS(=O)(=O)Nc1ccc(F)c(C(=O)c2c[nH]c3ncc(Cl)cc23)c1F
Method in brief: as §1

volasertib = compound: CC[C@@H]1C(=O)N(C)c2cnc(Nc3ccc(C(=O)N[C@H]4CC[C@H](N5CCN(CC6CC6)CC5)CC4)cc3OC)nc2N1C(C)C [volasertib]
Method in brief: as §1

[9] = compound: COc1cc2nc(-c3cc(F)ccc3O)nc(N[C@@H]3CNC[C@H]3C(C)(C)O)c2cc1OC
Method in brief: as §1

UniProt P58012, sequence (P58012 whole entry, looked up): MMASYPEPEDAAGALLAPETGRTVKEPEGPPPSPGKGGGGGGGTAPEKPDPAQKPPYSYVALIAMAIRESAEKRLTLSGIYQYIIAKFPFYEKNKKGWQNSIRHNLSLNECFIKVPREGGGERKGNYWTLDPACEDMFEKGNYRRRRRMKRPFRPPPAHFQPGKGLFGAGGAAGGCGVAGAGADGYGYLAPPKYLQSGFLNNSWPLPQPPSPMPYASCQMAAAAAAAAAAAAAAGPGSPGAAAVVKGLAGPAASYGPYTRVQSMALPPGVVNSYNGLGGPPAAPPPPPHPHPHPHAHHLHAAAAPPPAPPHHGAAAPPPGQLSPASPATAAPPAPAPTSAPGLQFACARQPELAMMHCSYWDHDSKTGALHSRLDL
UniProt Q5HYJ3, sequence (Q5HYJ3 whole entry, looked up): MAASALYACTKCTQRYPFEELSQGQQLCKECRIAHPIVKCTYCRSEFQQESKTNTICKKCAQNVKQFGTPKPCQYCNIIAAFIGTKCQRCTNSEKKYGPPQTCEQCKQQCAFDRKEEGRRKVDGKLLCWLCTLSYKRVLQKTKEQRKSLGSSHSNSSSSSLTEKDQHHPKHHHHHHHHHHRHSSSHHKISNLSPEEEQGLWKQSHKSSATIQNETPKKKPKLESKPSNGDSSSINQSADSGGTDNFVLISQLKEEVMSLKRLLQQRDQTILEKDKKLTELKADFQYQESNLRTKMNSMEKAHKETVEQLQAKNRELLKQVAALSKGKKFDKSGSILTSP
UniProt Q96CN4, sequence (Q96CN4 whole entry, looked up): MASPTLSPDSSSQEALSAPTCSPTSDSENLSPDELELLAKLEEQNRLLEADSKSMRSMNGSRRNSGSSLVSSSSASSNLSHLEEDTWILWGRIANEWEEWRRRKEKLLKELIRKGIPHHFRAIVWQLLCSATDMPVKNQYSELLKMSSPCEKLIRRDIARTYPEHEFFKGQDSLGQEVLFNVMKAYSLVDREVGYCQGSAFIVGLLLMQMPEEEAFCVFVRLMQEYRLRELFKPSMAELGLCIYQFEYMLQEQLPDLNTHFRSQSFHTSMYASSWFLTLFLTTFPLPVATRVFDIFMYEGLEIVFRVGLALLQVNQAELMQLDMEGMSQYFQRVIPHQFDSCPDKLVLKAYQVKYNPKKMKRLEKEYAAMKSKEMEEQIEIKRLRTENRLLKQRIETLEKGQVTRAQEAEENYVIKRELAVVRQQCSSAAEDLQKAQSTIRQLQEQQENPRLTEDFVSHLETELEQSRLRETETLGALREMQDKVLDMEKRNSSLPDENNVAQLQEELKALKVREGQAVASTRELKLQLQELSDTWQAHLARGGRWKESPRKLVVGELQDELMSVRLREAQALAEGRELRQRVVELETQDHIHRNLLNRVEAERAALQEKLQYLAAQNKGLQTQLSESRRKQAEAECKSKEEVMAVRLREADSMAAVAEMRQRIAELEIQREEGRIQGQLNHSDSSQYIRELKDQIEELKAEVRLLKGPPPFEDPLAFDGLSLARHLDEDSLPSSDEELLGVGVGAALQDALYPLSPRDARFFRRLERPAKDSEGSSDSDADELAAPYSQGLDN
UniProt Q9UKR5, sequence (Q9UKR5 whole entry, looked up): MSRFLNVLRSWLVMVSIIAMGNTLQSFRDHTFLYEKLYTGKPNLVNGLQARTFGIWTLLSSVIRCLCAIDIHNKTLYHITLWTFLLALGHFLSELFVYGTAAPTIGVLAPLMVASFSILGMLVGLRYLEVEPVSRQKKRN
UniProt Q9UET6, sequence (Q9UET6 whole entry, looked up): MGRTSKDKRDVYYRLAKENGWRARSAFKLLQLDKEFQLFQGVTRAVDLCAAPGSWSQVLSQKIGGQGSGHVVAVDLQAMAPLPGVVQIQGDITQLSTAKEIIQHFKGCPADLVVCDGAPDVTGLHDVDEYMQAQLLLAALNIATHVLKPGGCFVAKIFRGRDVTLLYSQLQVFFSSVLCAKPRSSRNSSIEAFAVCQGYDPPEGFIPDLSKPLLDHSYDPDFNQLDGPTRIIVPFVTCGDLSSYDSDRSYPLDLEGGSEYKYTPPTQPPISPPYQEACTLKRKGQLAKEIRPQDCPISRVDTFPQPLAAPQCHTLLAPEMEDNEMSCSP
UniProt P02774, sequence (P02774 whole entry, looked up): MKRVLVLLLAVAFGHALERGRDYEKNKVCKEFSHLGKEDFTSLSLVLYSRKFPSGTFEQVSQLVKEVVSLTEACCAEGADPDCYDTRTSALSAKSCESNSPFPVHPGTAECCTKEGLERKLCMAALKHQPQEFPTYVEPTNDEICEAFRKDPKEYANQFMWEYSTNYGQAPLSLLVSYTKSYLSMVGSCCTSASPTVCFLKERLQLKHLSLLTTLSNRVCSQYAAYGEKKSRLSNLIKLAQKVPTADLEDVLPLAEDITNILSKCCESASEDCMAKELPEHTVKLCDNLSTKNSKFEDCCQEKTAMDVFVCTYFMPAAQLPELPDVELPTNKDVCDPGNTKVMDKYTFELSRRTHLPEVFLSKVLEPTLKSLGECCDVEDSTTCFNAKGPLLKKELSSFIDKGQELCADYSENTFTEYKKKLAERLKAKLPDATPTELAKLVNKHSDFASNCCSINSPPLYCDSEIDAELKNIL
UniProt Q8TF64, sequence (Q8TF64 whole entry, looked up): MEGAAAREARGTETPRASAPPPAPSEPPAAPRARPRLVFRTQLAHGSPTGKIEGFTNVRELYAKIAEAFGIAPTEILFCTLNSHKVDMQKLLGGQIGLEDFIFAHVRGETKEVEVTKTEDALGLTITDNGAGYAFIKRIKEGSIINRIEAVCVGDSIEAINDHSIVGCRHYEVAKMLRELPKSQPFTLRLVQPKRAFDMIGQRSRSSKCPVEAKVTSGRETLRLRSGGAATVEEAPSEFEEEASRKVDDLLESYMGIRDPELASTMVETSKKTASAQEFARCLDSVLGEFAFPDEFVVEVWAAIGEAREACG
UniProt Q08426, sequence (Q08426 whole entry, looked up): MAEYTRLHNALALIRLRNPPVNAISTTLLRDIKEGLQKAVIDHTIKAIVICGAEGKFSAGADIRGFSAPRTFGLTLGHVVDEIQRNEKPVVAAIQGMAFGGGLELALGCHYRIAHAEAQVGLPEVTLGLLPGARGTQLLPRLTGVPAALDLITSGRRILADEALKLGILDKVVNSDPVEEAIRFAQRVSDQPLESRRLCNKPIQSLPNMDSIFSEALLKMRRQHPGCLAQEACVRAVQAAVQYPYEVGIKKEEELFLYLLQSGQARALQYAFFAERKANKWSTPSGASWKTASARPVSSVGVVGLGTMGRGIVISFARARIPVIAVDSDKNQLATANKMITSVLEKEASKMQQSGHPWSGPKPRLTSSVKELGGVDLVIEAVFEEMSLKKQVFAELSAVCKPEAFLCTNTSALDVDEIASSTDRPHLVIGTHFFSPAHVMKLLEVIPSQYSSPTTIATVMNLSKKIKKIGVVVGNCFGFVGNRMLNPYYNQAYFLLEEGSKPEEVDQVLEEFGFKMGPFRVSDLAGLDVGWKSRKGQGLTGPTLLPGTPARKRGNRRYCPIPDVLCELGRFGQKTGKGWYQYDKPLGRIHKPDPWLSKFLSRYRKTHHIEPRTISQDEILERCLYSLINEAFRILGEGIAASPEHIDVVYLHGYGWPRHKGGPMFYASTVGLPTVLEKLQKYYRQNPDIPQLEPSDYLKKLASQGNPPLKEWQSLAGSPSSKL
UniProt Q9NZC3, sequence (Q9NZC3 whole entry, looked up): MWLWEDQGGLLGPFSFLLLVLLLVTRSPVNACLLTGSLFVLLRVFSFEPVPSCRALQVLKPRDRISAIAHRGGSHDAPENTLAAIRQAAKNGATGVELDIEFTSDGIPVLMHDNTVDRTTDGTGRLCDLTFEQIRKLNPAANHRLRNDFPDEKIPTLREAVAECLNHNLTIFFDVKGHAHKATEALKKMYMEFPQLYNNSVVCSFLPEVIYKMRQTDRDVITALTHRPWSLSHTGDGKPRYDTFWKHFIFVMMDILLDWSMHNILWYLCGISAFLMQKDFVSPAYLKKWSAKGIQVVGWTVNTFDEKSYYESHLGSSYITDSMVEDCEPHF
UniProt Q9H6S3, sequence (Q9H6S3 whole entry, looked up): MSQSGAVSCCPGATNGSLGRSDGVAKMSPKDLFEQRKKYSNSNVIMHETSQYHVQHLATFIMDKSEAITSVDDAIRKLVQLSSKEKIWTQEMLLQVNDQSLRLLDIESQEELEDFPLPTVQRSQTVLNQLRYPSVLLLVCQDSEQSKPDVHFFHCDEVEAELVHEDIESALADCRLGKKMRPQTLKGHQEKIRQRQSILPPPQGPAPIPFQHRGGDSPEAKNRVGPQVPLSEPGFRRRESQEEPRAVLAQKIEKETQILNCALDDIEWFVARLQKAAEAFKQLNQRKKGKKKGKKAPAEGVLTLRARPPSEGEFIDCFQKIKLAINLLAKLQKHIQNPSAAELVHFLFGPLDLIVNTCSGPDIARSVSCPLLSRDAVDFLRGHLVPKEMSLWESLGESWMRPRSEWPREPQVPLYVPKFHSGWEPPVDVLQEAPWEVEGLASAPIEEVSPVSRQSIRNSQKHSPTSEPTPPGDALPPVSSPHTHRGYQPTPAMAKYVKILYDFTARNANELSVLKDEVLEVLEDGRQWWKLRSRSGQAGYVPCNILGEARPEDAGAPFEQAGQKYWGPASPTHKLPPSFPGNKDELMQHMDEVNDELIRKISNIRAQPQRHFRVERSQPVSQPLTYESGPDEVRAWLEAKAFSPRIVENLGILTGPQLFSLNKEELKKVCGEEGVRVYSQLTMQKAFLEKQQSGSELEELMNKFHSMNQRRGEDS
UniProt Q14153, sequence (Q14153 whole entry, looked up): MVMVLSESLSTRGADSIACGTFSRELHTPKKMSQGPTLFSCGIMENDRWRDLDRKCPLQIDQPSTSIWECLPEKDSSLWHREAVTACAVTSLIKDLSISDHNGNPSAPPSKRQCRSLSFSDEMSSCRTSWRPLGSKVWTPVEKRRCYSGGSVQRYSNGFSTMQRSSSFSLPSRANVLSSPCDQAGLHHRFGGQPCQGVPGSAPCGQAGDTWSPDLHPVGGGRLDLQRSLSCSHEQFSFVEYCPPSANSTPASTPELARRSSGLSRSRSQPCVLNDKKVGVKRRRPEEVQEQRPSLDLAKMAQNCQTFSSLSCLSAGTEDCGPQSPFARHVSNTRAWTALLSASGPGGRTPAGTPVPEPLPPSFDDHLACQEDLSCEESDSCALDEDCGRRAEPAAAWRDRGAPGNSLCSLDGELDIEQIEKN

Target | log2 fold change (vemurafenib) | log2 fold change (barasertib) | log2 fold change [1] | log2 fold change [2] | log2 fold change [3] | log2 fold change [4] | log2 fold change (saracatinib) | log2 fold change (sotrastaurin) | log2 fold change (alvocidib) | log2 fold change (Tubastatin A) | log2 fold change [5] | log2 fold change (defactinib) | log2 fold change [6] | log2 fold change (encorafenib) | log2 fold change [7] | log2 fold change (alisertib) | log2 fold change (gefitinib) | log2 fold change [8] | log2 fold change (volasertib) | log2 fold change [9]
FAM53B (UniProt Q14153) | 0.046 | 0.009 | 0.071 | 0.059 | -0.096 | 0.13 | 0.096 | -0.149 | -0.125 | 0.473 (active) | 0.098 | 0.025 | -0.064 | 0.019 | -0.1 | -0.04 | -0.075 |  |  | 
EIF3I (UniProt Q5TFK1) |  |  |  |  | -0.048 | 0.044 |  |  | 0.053 |  |  |  |  |  |  | 0.159 | 0.233 | 0.147 | -0.112 | 0.613
EID1 (UniProt Q9Y6B2) |  |  | 0.015 | 0.001 | -0.073 | 0.002 | -0.157 |  | -0.061 | -0.004 | 0.036 |  | 0.046 | -0.057 | 0.072 | -0.067 | 0.022 |  |  | 
DST isoform 3 (UniProt Q03001) |  | 0.041 | 0.052 |  | 1.48 (active) | -0.213 |  |  | 0.386 |  | -0.061 |  |  | 0.008 | -0.004 |  |  |  |  | 
GIPC3 (UniProt Q8TF64) |  | 0.055 | -0.15 | -0.045 | -0.01 | 0.144 | 0.029 | 0.006 | -0.108 | -0.071 | 0.055 |  | -0.157 | 0.028 | 0.05 | -0.194 | 0.073 | -0.119 | -0.041 | 0.008
EIF2B5, A0A3B3ITK8 |  |  |  |  |  |  |  |  |  |  |  |  |  |  |  | -0.014 | -0.08 | -0.071 | 0.081 | -0.03
ERG28 (UniProt Q9UKR5) |  | 0.065 | 0.179 |  | 0.541 | -0.497 (active) | 0.1 |  | 0.304 |  |  |  | -0.037 | 0.055 | -0.062 |  |  | -0.012 | 0.048 | -0.024
FAM76B (UniProt Q5HYJ3) | 0.048 |  | 0.04 | -0.008 | 0.025 | 0.007 | -0.003 | 0.027 | -0.019 | 0.012 | 0.068 | 0.076 | -0.002 | 0.013 | -0.146 | -0.02 | -0.018 | -0.005 | 0.005 | 0.016
EPB41 isoform 4 (UniProt P11171) |  |  |  | -0.079 | -0.073 | -0.065 |  | -0.02 | -0.014 | 0.012 | -0.089 |  |  |  |  | -0.09 | -0.096 | 0.014 | 0.134 | -0.153
GC isoform 3 (UniProt P02774) | -0.008 |  | 0.022 | -0.27 | 0.146 | -0.12 | -0.02 | 0.043 | 0.105 | 0.087 |  | -0.003 | 0.244 | -0.018 | -0.049 |  |  |  |  | 
GART (UniProt C9JZG2) |  | 0.086 | -0.021 | -0.043 | 0.135 | 0.085 |  | 0.09 | -0.071 | 0.018 |  |  |  | 0.038 | 0.088 | 0.121 | 0.281 | -0.014 | 0.06 | -0.056
GDE1 (UniProt Q9NZC3) |  | 0.108 | 0.107 | 0.005 | 1.04 (active) | -0.455 (active) | 0.035 | -0.064 | 0.307 | -0.047 | 0.014 |  | 0.024 | -0.045 | -0.02 |  |  | 0.038 | 0.092 | -0.038
EVI5L isoform 2 (UniProt Q96CN4) |  |  |  |  | 0.057 | -0.183 |  |  | -0.293 |  |  |  |  |  |  |  |  |  |  | 
FAM204A (UniProt Q9H8W3) | -0.003 |  |  | 0.059 | 0.273 | -0.614 (active) |  | -0.083 | -0.139 | -0.036 | 0.018 | 0.146 |  |  |  |  |  |  |  | 
EHHADH (UniProt Q08426) |  | -0.066 | 0.117 | -0.037 | 0.055 | -0.037 | 0.091 | -0.044 | 0.013 | 0.039 | -0.024 |  | 0.101 | 0.035 | -0.426 | 0.065 | 0.012 | 0.082 | -0.108 | -0.005
EWSR1 (UniProt H7BY36) | -0.035 | -0.055 | 0.095 | -0.046 | -0.056 | -0.043 | 0.024 | -0.02 | 0.206 | 0.179 |  | 0.14 | 0.037 | 0.063 | -0.061 |  |  |  |  | 
FTSJ1 isoform 2 (UniProt Q9UET6) | -0.164 |  | -0.024 |  | -0.019 | 0.047 |  |  | 0.015 |  |  | 0.028 |  | -0.027 | 0.047 |  |  | 0.021 | 0.013 | -0.016
EPS8L2 (UniProt Q9H6S3) |  | -0.049 | 0.022 | -0.034 | -0.196 | 0.056 | 0.045 | -0.049 | -0.009 | 0.078 | -0.016 |  | 0.031 | 0.096 | -0.037 | 0.01 | -0.149 | 0 | 0.023 | -0.036
FBRSL1, A0A3B3IRR3 | 0.132 | 0.055 | 0.069 | 0.085 | 0 | -0.061 | -0.028 | -0.039 | -0.051 | -0.004 | -0.074 | -0.002 | 0.008 | 0.021 | -0.03 | -0.018 | 0.014 |  |  | 
EPN2 (UniProt I3L356) |  | -0.106 |  |  | -0.277 | 0.075 |  |  | -0.108 |  |  |  |  |  |  | -0.253 | 0.321 | 0.212 | -0.026 | -0.02
ETFRF1 (UniProt Q6IPR1) | 0.084 | 0.012 |  | 0 | -0.005 | -0.03 | -0.01 | -0.002 | 0.025 | 0.032 | -0.006 | -0.071 | 0.021 |  |  | 0.003 | -0.009 | -0.003 | -0.03 | -0.042
EIF2AK3 (UniProt Q9NZJ5) |  |  |  | 0.119 | -0.063 | -0.199 | 0.01 |  | 0.281 | -0.369 | 0.28 |  | 0.104 |  |  | -0.128 | 0.001 | -0.216 | 0.231 | -0.197
FAM111A (UniProt Q96PZ2) | -0.02 |  | -0.34 | 0.112 |  |  | 0.055 | -0.016 |  | -0.083 | 0.022 | 0.053 | -0.119 | -0.074 | -0.11 |  |  | 0.432 (active) | -0.045 | -0.091
FAT1 (UniProt Q14517) |  |  | 0.32 | -0.344 | 0.001 | -0.036 |  | -0.333 | -0.14 | 0.18 | 0 |  |  | 0.029 | 0.047 |  |  | 0.022 | 0.025 | 0.094
GAPVD1 (UniProt Q14C86) |  | 0.078 |  |  |  |  |  |  |  |  |  |  |  |  |  |  |  | 0.116 | -0.305 | 0.071
DYRK1A isoform 2 (UniProt Q13627) |  | 0.006 |  | 0.308 | 0.085 | 0.221 |  | 0.033 | 0.225 | 0.023 | 0.148 |  |  |  |  |  |  |  |  | 
FOXL2 (UniProt P58012) |  | 0.051 | 0.01 | 0.174 |  |  | -0.038 |  |  | -0.049 | 0.031 |  | 0.005 | 0.079 | 0.138 |  |  | 0.026 | 0.046 | 0.015
